“And” between values parts separate entries of the source, which are not always exact repeats. Equal entries are not always repeated. Results filed as inconclusive are left out. The source made the active and inactive calls.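 How the source made its calls, unless noted: active means normalized viability below 100% at a tested concentration; inactive means the rest.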
What was measured:
[1] = viability loss in pontine glioma line – cell-based, SU-DIPG-XVII, MIPE5.0, CellTiter-Glo, qHTS, dose response (AID 1347060; cut-off not given, nearly all actives have AC50 up to about 26 µM;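 on AC50: cells exposed to compound for 48 hours before viability readout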); conditions: CellTiter-Glo ATP luminescence
[2] = viability loss in pontine glioma line – cell-based, SU-DIPG-XIII, MIPE4.0, CellTiter-Glo, qHTS, dose response (AID 1347061; cut-off not given, nearly all actives have AC50 up to about 37 µM;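 further: cells exposed to compound for 48 hours before readout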); conditions: CellTiter-Glo ATP luminescence
[3] = viability loss in pontine glioma line – cell-based, SU-DIPG-IV, MIPE4.0, CellTiter-Glo, qHTS, dose response (AID 1347063; cut-off not given, nearly all actives have AC50 up to about 30 µM;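 further: compound exposure lasted 48 hours before the viability readout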); conditions: CellTiter-Glo ATP luminescence
[4] = viability loss in pontine glioma line – cell-based, SU-DIPG-XXV, MIPE5.0, CellTiter-Glo, qHTS, dose response (AID 1347065; cut-off not given, nearly all actives have AC50 up to about 26 µM;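 further: cells exposed to compound for 48 hours before ATP readout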); conditions: CellTiter-Glo ATP luminescence
[5] = growth inhibition of DIPG cells – cell-based, MIPE4.0 library, CellTiter-Glo luminescence, qHTS (AID 1347066; cut-off not given, nearly all actives have AC50 up to about 30 µM;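 further: cells exposed to compound for 48 hours before readout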); conditions: SU-DIPG-VI viability, CellTiter-Glo ATP luminescence
[6] = JHH-DIPG-1 glioma cell viability, MIPE5.0 library, CellTiter-Glo luminescence, qHTS (AID 1347067; cut-off not given, nearly all actives have AC50 up to about 26 µM;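 further: cells exposed to compound for 48 hours before readout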); conditions: JHH-DIPG-1 glioma viability, CellTiter-Glo ATP luminescence
[7] = viability loss with induced miR-34 in A549 – imaging, A549 dox-inducible miR-34, nuclei and caspase counts, primary screen (AID 1347080;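 active means compounds whose cell count with miR-34 switched on is under 0.7 times the count with it off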); conditions: A549 miR-34 inducible, Hoechst nuclei count, 48 h
[8] = MELAS cybrid and Rieske KO viability enhancers – cell-based, MELAS cybrids, Rieske KO mouse fibroblasts, CellTiter-Glo, primary screen (AID 1508586;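 active means mean z-score across replicates of 1.96 or higher in either the MELAS or the Rieske mutant cell line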;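 further: z relative to plate mean and SD of compound and empty wells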); conditions: low glucose
[9] = drug combination growth inhibition, ovarian cancer – cell-based, oncology-focused library, rucaparib conditional, profiling panel (AID 1508598); conditions: patient-derived ovarian cancer cells, CellTiter-Glo viability, 144 h, stronger effect = lower value
[10] = viability loss in pontine glioma line – cell-based, SU-DIPG-XIII, MIPE5.0, CellTiter-Glo, qHTS, dose response (AID 1347064; cut-off not given, nearly all actives have AC50 up to about 23 µM;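 further: cells exposed to compound for 48 hours before the viability read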); conditions: CellTiter-Glo ATP luminescence
[11] = growth inhibition of DIPG cells – cell-based, MIPE5.0 library, qHTS (AID 1347068; cut-off not given, nearly all actives have IC50 up to about 30 µM); conditions: SU-DIPG-XXV viability
[12] = stronger effect = lower value, cell number ratio, induced over uninduced
[13] = measured here: relative caspase fold change +Dox/-Dox
[14] = measured here: total cells with miR-34 induction, stronger effect = lower value
[15] = measured here: total cells without miR-34 induction

Nc1cccc2c1C(=O)N(C1CCC(=O)NC1=O)C2=O (centres undefined)
9490: cell count [7, 15]
0.628: z-score ([8]; Rieske KO mouse fibroblast survival, CellTiter-Glo 72 h)
inactive: outcome [1] | outcome [2] | outcome [3] | outcome [5] | outcome [6] | fold change [7, 12] 0.865 | z-score ([8]; MELAS cybrid survival, CellTiter-Glo 48 h, stronger effect = higher value) 0.05 | viability ([9]; at 0.000305 µM, OCI-C5x cells, with rucaparib 10 µM, 100% = cells with rucaparib alone) 110% | viability ([9]; at 0.000305 µM, OCI-C5x cells, without rucaparib) 124% | viability ([9]; at 0.000305 µM, OCI-P5x cells, with rucaparib 20 µM, 100% = cells with rucaparib alone) 110% | viability ([9]; at 0.000305 µM, OCI-P5x cells, without rucaparib) 127% | viability ([9]; at 0.00122 µM, OCI-C5x cells, with rucaparib 10 µM, 100% = cells with rucaparib alone) 109% | viability ([9]; at 0.00122 µM, OCI-C5x cells, without rucaparib) 124% | viability ([9]; at 0.00122 µM, OCI-P5x cells, with rucaparib 20 µM, 100% = cells with rucaparib alone) 107% | viability ([9]; at 0.00122 µM, OCI-P5x cells, without rucaparib) 125% | viability ([9]; at 0.00488 µM, OCI-C5x cells, with rucaparib 10 µM, 100% = cells with rucaparib alone) 112% | viability ([9]; at 0.00488 µM, OCI-C5x cells, without rucaparib) 121% | viability ([9]; at 0.00488 µM, OCI-P5x cells, with rucaparib 20 µM, 100% = cells with rucaparib alone) 102% | viability ([9]; at 0.00488 µM, OCI-P5x cells, without rucaparib) 118% | viability ([9]; at 0.0195 µM, OCI-C5x cells, with rucaparib 10 µM, 100% = cells with rucaparib alone) 115% | viability ([9]; at 0.0195 µM, OCI-C5x cells, without rucaparib) 125% | viability ([9]; at 0.0195 µM, OCI-P5x cells, with rucaparib 20 µM, 100% = cells with rucaparib alone) 105% | viability ([9]; at 0.0195 µM, OCI-P5x cells, without rucaparib) 114% | viability ([9]; at 0.0781 µM, OCI-C5x cells, with rucaparib 10 µM, 100% = cells with rucaparib alone) 117% | viability ([9]; at 0.0781 µM, OCI-C5x cells, without rucaparib) 112% | viability ([9]; at 0.0781 µM, OCI-P5x cells, with rucaparib 20 µM, 100% = cells with rucaparib alone) 104% | viability ([9]; at 0.0781 µM, OCI-P5x cells, without rucaparib) 118% | viability ([9]; at 0.313 µM, OCI-C5x cells, with rucaparib 10 µM, 100% = cells with rucaparib alone) 110% | viability ([9]; at 0.313 µM, OCI-C5x cells, without rucaparib) 116% | viability ([9]; at 0.313 µM, OCI-P5x cells, without rucaparib) 107% | viability ([9]; at 1.25 µM, OCI-C5x cells, with rucaparib 10 µM, 100% = cells with rucaparib alone) 118% | viability ([9]; at 1.25 µM, OCI-C5x cells, without rucaparib) 117% | viability ([9]; at 5 µM, OCI-C5x cells, with rucaparib 10 µM, 100% = cells with rucaparib alone) 105% | viability ([9]; at 5 µM, OCI-C5x cells, without rucaparib) 110%
active: AC50 [4] 0.00118 µM | viability ([9]; at 0.313 µM, OCI-P5x cells, with rucaparib 20 µM, 100% = cells with rucaparib alone) 99.9% | viability ([9]; at 1.25 µM, OCI-P5x cells, with rucaparib 20 µM, 100% = cells with rucaparib alone) 88.7% | viability ([9]; at 1.25 µM, OCI-P5x cells, without rucaparib) 97.8% | viability ([9]; at 5 µM, OCI-P5x cells, with rucaparib 20 µM, 100% = cells with rucaparib alone) 84.6% | viability ([9]; at 5 µM, OCI-P5x cells, without rucaparib) 97.3%
0.842: fold change [7, 13]
8200: cell count [7, 14]

C/C=C/C/C=C/CCC(=O)[C@H]1O[C@H]1C(N)=O
2.34 and 1.07: fold change [7, 13]
658 and 6130: cell count [7, 15]
inactive: outcome [2] | outcome [5] | fold change [7, 12] 0.809 and 1.05
active: AC50 [1] 20.9 µM | AC50 [10] 20.9 µM | AC50 [6] 23.5 µM
532 and 6420: cell count [7, 14]

CO[C@H]1C[C@@H]2CC[C@@H](C)[C@@](O)(O2)C(=O)C(=O)N2CCCC[C@H]2C(=O)O[C@H]([C@H](C)C[C@@H]2CC[C@@H](OP(C)(C)=O)[C@H](OC)C2)CC(=O)[C@H](C)/C=C(\C)[C@@H](O)[C@@H](OC)C(=O)[C@H](C)C[C@H](C)/C=C/C=C/C=C/1C
active: AC50 [1] 18.6 µM | AC50 [3] 23.5 µM | AC50 [4] 16.6 µM | AC50 [6] 20.9 µM
inactive: outcome [2]

Cc1n[nH]c(C)c1Cc1sc2c(c1C(=O)N1C[C@H](O)CO1)c(=O)n(C)c(=O)n2CC(C)C
inactive: outcome [1] | outcome [2] | outcome [3] | outcome [5] | outcome [6] | outcome [11]

Reference: PubChem BioAssay
